VDR inh: vitamin D3 receptor (human) inhibition. P11473. VDR-SRC2-3 peptide fluorescence polarization, 2 h. Potency, µM, for inactives: max response, negative = inhibition, most hits filed as inhibitors. 400,000 tested, 0.93% active. AID 504847
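Two reagent solutions held at 4 deg C in the dark were dispensed, compounds pinned at 23 nl, and the mixture incubated 2 h at room temperature. Read-out: fluorescence polarization of VDR–SRC2-3 peptide binding.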
PLK1 PBD block: blocks phosphopeptide binding to human PLK1 polo-box domain | Plk1 PBD binding of FITC phosphopeptide, fluorescence polarization | 360,000 tested, 2.8% active | P53350 | Potency, µM, for the others: max response, negative = inhibition, hits mostly inhibitors; note: series mostly up to about 57 µM; nearly all actives have a fitted effect of over 65% in size
rTrxR1 inhibitor: rat TrxR1 inhibition. O89049. recombinant rTrxR1, NADPH fluorescence consumption, selenite substrate. Potency, µM (top dose mostly 114 µM), for the others: top-dose activity change, negative = inhibition, usual class: inhibitors. AID 588453. 390,000 tested, 1% active; note: nearly all actives have a fitted effect of over 65% in size
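Rat TrxR1 (90 nM in the dispensed reagent) was pre-reduced with 400 uM NADPH for 5 min at room temperature, then incubated with compound for 15 min. After 400 uM selenite was added, NADPH fluorescence (Ex 340/Em 450 nm) was followed for 8 min.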
Sfp PPTase inh: inhibitors of Bacillus subtilis Sfp phosphopantetheinyl transferase; Biochemical Sfp PPTase activity, qHTS; 310,000 tested, 3.5% active; Q9F4F7; Potency, µM, inactives show largest response in the series, negative = inhibition, actives largely listed as inhibitors; AID 1490;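 note: the enzyme is Sfp with the accession as filed and its product quenches rhodamine fluorescence; 0% = enzyme reaction without inhibitor and -100% = no enzyme wells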
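Step 1, compound plus 15 nM Sfp-PPTase, 15 min, room temperature. Step 2, add rhodamine-CoA (5 uM) and BHQ-2-YbbR (12.5 uM). Step 3, read 525/598 nm fluorescence at 0 and 30 min.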
TrxR1 substrate: substrates of rat thioredoxin reductase 1. purified TrxR1 substrate turnover, NADPH consumption readout. O89049. Potency, µM (highest dose often 114 µM), inactives show at the top dose activity change, negative = substrate turnover. 390,000 tested, 0.01% active; note: nearly all actives have a fitted effect of over 50% in size
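Rat TrxR1, dispensed at 90 nM, was prereduced with 400 uM NADPH (final) for 5 min at ~22 deg C, then incubated with compound 15 min before 400 uM selenite. A first-read NADPH fluorescence drop versus no-compound background flagged substrates.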
IDH1 R132H inh: inhibitors of human mutant IDH1 R132H; Potency, µM (doses to about 76.6 µM), for the others: top-dose activity change, negative = inhibition, usual class: inhibitors; O75874; AID 602179; 390,000 tested, 0.093% active; IDH1-R132H enzyme, NADPH consumption, diaphorase/resazurin fluorescence; note: nearly all actives have a fitted effect of over 65% in size
Target sequence (O75874 whole entry R132H, stated change not applied): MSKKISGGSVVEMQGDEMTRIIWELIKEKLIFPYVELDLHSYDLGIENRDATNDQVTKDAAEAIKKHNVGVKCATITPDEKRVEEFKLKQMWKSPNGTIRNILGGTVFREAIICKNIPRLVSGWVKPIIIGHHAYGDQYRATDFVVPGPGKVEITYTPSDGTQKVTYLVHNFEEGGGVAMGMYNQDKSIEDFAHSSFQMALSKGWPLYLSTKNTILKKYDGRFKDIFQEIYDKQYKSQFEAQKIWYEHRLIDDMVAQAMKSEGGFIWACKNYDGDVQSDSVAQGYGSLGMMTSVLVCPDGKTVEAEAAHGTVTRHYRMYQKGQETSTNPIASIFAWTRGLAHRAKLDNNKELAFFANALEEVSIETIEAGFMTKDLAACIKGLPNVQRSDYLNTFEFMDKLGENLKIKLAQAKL
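IDH1-R132H (0.5 ug/mL) preincubated 30 min with compound, then NADPH (0.016 mM) and alpha-KG (2 mM) added; 80 min at RT, pH 7.5. Remaining NADPH coupled via diaphorase/resazurin to fluorescence (540/590 nm); concentration-response curves normalized to no-enzyme control.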
Numbers without * were called inactive; ? = inconclusive; nt = not tested or not shown; ! = not active in a repeat; [ ] = remark or other dose. Rows were chosen to be rich in hits. Some 5.2% of all compounds tested hit in one or more screens of this group. Calls come from the whole dose curve; as a rule, active = well fitted curve in the direction sought with a large enough effect; inconclusive = small, poorly fitted or top-dose-only effect, or another doubt; inactive = no such curve, though single readings can be large; an effect the other way counts as inactive or inconclusive. Unless noted, % is set by controls: 0 for no effect and ±100 for the full control effect; potency is the fitted concentration of half-maximal effect.

SMILES | VDR inh | PLK1 PBD block | rTrxR1 inhibitor | Sfp PPTase inh | TrxR1 substrate | IDH1 R132H inh
O=C(O)c1ccc(NC(=S)NC(=O)c2cccc(COc3ccccc3)c2)cc1 | -13% | ? | ? | 50µM* | 8% | -7%
CNCCCCc1cnc(C)c2[nH]c3ccccc3c12 | -2% | nt | nt | -10% | nt | nt
CCn1c(=O)c(=O)[nH]c2cc(C(=O)NC3CCCC3)ccc21 | ? | 30µM* | 23%[57.1 µM] | 18% | 10% | 0%
Cc1ccc(NC(=O)CCc2c(C)nc3c(-c4ccccc4)c(C)nn3c2C)c(C)c1 | -16% | nt | 27% | nt | 10% | -16%
CC[C@@]1(O)C(=O)COc2c1cc1n(c2=O)Cc2c-1nc1cccc(C(C)C)c1c2[Si](C)(C)C | nt | nt | nt | -5% | nt | nt
Cc1ccc(NC(=S)N/C(=N/S(=O)(=O)c2ccccc2)c2ccccc2)cc1 | -5% | 24µM* | 6.3µM* | ? | -9% | 0%
CC(=O)Nc1ccc(C)c(NC(=S)Nc2ccc(F)cc2)c1 | -4% | -2% | -10% | -9% | -3% | 10%
O=C(Nc1cccs1)Nc1ccccc1Cl | 10% | -13% | -19% | 45µM* | 3% | 4%
O=C(O)C1Nc2ccc(Br)cc2C2C=CCC12 (stereo not drawn) | ? | 5.3µM* | 20µM* | ? | -1% | -6%
Cc1ccc(NC(=O)CN(C)C(=O)Cc2ccc(Cl)c(Cl)c2)cc1 | 22% | -2% | 11% | 14% | -5% | 14%
COc1ccc(Cn2cc(CN3CC(N4CCSCC4)CS3(=O)=O)nn2)cc1 (stereo not drawn) | nt | -8% | nt | nt | nt | nt
COc1cc(C(=O)NNC(=S)Nc2ccc(S(N)(=O)=O)cc2)cc(OC)c1OC | 4% | 6.7µM* | 11%[57.1 µM] | 13µM* | -10%[57.1 µM] | 0%
COc1ccc(NC(=O)N2CC[C@@]3(CCCN(C(=O)c4ccco4)C3)C2)cc1 | 5% | nt | nt | 18% | nt | nt
COC(=O)c1c(NC(NC(=O)C(C)C)C(Cl)(Cl)Cl)sc2c1CCC2 (stereo not drawn) | -13% | -6% | -13% | 50µM* | -11% | 6%
Cc1ccc(CNC(=O)c2c3c(nc4ccccc24)C(=O)N(C2CCCCC2)C3)cc1 | -6% | nt | 14%[57.1 µM] | nt | -2%[57.1 µM] | -7%
O=C(/C=C/c1ccccc1)/C=C/c1ccccc1 | 13µM* | -26% | 56µM* | -27% | -13% | -14%
CN(C(=O)CSc1cn(CC(=O)N2CCOCC2)c2ccccc12)c1ccccc1 | ? | 12µM* | 27%[57.1 µM] | 2% | 5%[57.1 µM] | -6%
O=C(/C=C/c1ccc([N+](=O)[O-])cc1)Nc1ncc([N+](=O)[O-])s1 | 1% | -25% | -2% | 40µM* | -6% | 6%
CCc1ccc(-c2nc(CS(=O)CC(=O)NC3CCCCCC3)c(C)o2)cc1 (stereo not drawn) | 11% | 30µM* | 20µM* | 50µM* | 0% | 7%
COc1ccc(C2=Nn3c(nnc3-c3ccccc3O)SC2)c(OC)c1 | nt | nt | nt | 6% | nt | nt
CC(=NNC(=S)SCc1ccccc1)c1ccccn1 | -27% | -9% | ? | nt | -9% | 3%
Cc1ccc(C(=O)/C=C/c2ccco2)c(O)c1 | -24% | -13% | -22%[57.1 µM] | 45µM* | 4%[57.1 µM] | -4%
O=C1CCC(c2ccccc2)c2ccccc21 (stereo not drawn) | -3% | 5% | 18% | nt | 2% | 16%
COCCNc1nc(C)nc2c1nc(-c1ccccc1)n2CC1CCN(C)CC1 | nt | nt | nt | 28% | nt | nt
O=C(CSc1nc2ccc(Cl)cc2[nH]1)N1CCN(C(=O)c2ccco2)CC1 | -14% | ? | 16µM* | -18% | 6% | 2%
SMILES | VDR inh | PLK1 PBD block | rTrxR1 inhibitor | Sfp PPTase inh | TrxR1 substrate | IDH1 R132H inh
Nc1c2c(nc3ccc(Br)cc13)N(c1ccccc1)CC2 | -10% | -6% | 14% | 18µM* | 19% | 6%
CCOc1ccc(NC(=O)Cn2nnc(C(=O)OC)c2C(=O)OC)cc1 | -14% | nt | 4% | nt | -3% | 37%
Cc1ccc(CCNS(=O)(=O)c2ccc3c(c2)C(C)(C)C(=O)N3C)cc1 | 1% | 5% | 7%[57.1 µM] | -9% | 14%[57.1 µM] | 0%
CC1(C)Cc2nc3sc(C(=O)NCCCO)c(N)c3cc2CS1 | 3% | -19% | 17%[57.1 µM] | 40µM* | 6%[57.1 µM] | 11%
O=C(Cn1c(=O)nc(-c2ccccc2)c2ccccc21)N1CCN(c2ccc(F)cc2)CC1 | 20% | nt | 11%[57.1 µM] | nt | 1%[57.1 µM] | -21%
CC(=O)c1ccc(-n2c(CCC(=O)O)ccc2-c2cccs2)cc1 | ? | -8% | 32µM* | 20µM* | 3% | -25%
COc1ccc(C(=O)Nc2cc(S(=O)(=O)c3ccc(Cl)cc3)c(O)c(C)c2C)cc1 | -7% | nt | 7% | nt | -1% | 9%
COCc1cc(C)nc2sc(C(=O)N3CCCCC3)c(N)c12 | -15% | -10% | -10% | 79µM* | -8% | 9%
Cc1ccc(NC(=S)NC(=O)c2ccccc2)cc1NC(=S)NC(=O)c1ccccc1 | -28% | -8% | -9% | 25µM* | 3% | 3%
O=C(O)CCCN1C(=O)/C(=C/c2ccncc2)SC1=S | -7% | -5% | -16% | 10% | -15% | 7%
CC(=O)O[C@H](C(=O)O[C@@H]1C[C@@H](CCC[C@H]2O[C@H](C(=O)OC(C)C)CC[C@@H]2C)O[C@@H](CC#N)C1)c1ccccc1 | -7% | nt | nt | -3% | nt | nt
CC(CN1CCN(CC(C)C(=O)c2ccccc2)CC1)C(=O)c1ccccc1 (stereo not drawn) | -3% | 3% | 10%[57.1 µM] | nt | -10% | 6%
Cc1cccc(NC(=O)N2CCc3c(sc4c3CCCC4)C2c2ccc(F)cc2)c1 (stereo not drawn) | 1% | nt | 20%[57.1 µM] | nt | -2%[57.1 µM] | -21%
Cc1ccc(-n2c(N)c(-c3nc4ccccc4n3C)sc2=S)cc1 | ? | 5.3µM* | -15% | -66% | -11% | 8%
COc1ccc(CN2C(=O)C(CC(=O)NCCCCc3ccccc3)CC(C(=O)N(C)C)=C2C)cc1 (stereo not drawn) | nt | -1% | nt | nt | nt | 5%
COC(=O)C1=C(C)N(c2ccc(OC)c(OC)c2)C(=O)/C1=C\c1ccco1 | 33% | -4% | 28µM* | -15% | 0% | 0%
N#C/C(=C/c1ccc(N2CCCCC2)o1)C(=O)Nc1ccc(Cl)cc1 | 10% | 42% | -15% | 5% | 8% | -1%
CC(C)CN1C(=O)c2ccc(C(=O)Nc3ccccc3C(=O)O)cc2C1=O | ? | 24µM* | 13% | 13% | -2% | 10%
N#CC1C(=O)c2ccccc2C1c1ccccc1 (stereo not drawn) | 45µM* | 30µM* | 8%[11.4 µM] | nt | 5%[11.4 µM] | 7%
Cc1nc(C)c(N)c(=O)[nH]1 | 6% | -15% | 21%[57.1 µM] | 5% | 12%[57.1 µM] | 17%

Assay outcomes: PubChem, National Center for Advancing Translational Sciences (NCATS)
